The panel holds about 83,000 compounds, 20% with a hit somewhere; the sample as a whole holds those more often.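 In brief: 96-well plates, 48 h treatment, single concentration, percent growth endpoint.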 Unmarked numbers belong to inactive results. Activity calls are given as the source filed them. How the source made its calls: active means growth percent below 10; inactive means the rest.
Columns and labels:
Test in all cases: NCI-60 one-dose screen, 48 h (100 = growth as untreated, 0 = no growth, -100 = all killed)
Settings in all cases: 10 µM unless noted
DU-145 prostate = test system: DU-145 prostate
K-562 leukemia = test system: K-562 leukemia
MALME-3M melanoma = test system: MALME-3M melanoma
MDA-MB-231 breast = test system: MDA-MB-231 breast
RXF 393 renal = test system: RXF 393 renal
SF-268 CNS = test system: SF-268 CNS
SF-295 CNS = test system: SF-295 CNS
SF-539 CNS = test system: SF-539 CNS
UACC-257 melanoma = test system: UACC-257 melanoma
M14 melanoma = test system: M14 melanoma

SMILES | growth (DU-145 prostate) | growth (K-562 leukemia) | growth (MALME-3M melanoma) | growth (MDA-MB-231 breast) | growth (RXF 393 renal) | growth (SF-268 CNS) | growth (SF-295 CNS) | growth (SF-539 CNS) | growth (UACC-257 melanoma) | growth (M14 melanoma)
Cn1cc(-c2ccc3cc(-c4ccc(CC(=O)Nc5cc(C(C)(C)C)on5)cc4)cnc3c2)cn1 | 22.1% | 5.03% (active) | -15.8% (active) | 11.4% | -0.246% (active) | 15.7% | 29.7% | 20.4% | 5.83% (active) | 0.0609% (active)
N=C(N)SCc1cccc2c(CSC(=N)N)cccc12 | 107% | 103% | 102% | 98.6% | 113% | 97.2% | 113% | 100% | 95.9% | 105%
CN(Cc1cnc2nc(N)nc(N)c2n1)c1c(Cl)cc(C(=O)NC(CCC(=O)O)C(=O)O)cc1Cl (stereo not given) | 23.8% | 21.6% | 68.5% | 68% | 30.9% | 28.4% | 2.98% (active) | 21.4% | 33.8% | 21.3%
Cc1ccc(/C=C2\CN(C(=O)C(Cl)Cl)C/C(=C\c3ccc(C)cc3)C2=O)cc1 | -82.7% (active) | -0.0477% (active) | -56.5% (active) | -3.27% (active) | -88.1% (active) | -20.4% (active) | -7.46% (active) | -86.4% (active) | -33.1% (active) | -65.6% (active)
Oc1c(CN2CCCC2)cc(COCc2ccccc2)c2cccnc12 | 30.4% | 12.2% | 30.8% | 35.9% | 46.5% | 23.2% | 18.3% | -5.32% (active) | -16.1% (active) | -2.08% (active)
C=C1C(=O)O[C@H]2[C@H]1CC/C(Cn1cc(-c3cc(C(F)(F)F)cc(C(F)(F)F)c3)nn1)=C\CC[C@@]1(C)O[C@@H]21 | -90% (active) | -37.6% (active) | -88.5% (active) | -75.7% (active) | -90.9% (active) | -78.7% (active) | -67.4% (active) | -92.2% (active) | -85.3% (active) | -70.3% (active)
CCn1cc(C2=C(c3cn(C)c4ncccc34)C(=O)NC2=O)c2cccnc21 | 80.1% | 100% | 73.8% | 61.2% | 76.9% | 75.6% | 61.4% | 72% | 102% | 81.8%
COc1ccc(C2C3=C(COC3=O)N(CCO)c3cc4c(cc32)OCCO4)cc1OC (stereo not given) | 14.6% | 27.6% | 41.7% | 56.8% | 5.27% (active) | 51.7% | 3.18% (active) | -2.02% (active) | 44.1% | 13.6%
C#Cc1cccc(Nc2nc3ccc([N+](=O)[O-])cc3nc2Nc2cccc(C#C)c2)c1 | -52.4% (active) | -57.5% (active) | -29.5% (active) | -57% (active) | -56.4% (active) | -51.4% (active) | -69.4% (active) | -77.4% (active) | -70.1% (active) | -82% (active)
C=CCCC(=O)N1C=CC(=O)[C@H](O)[C@@H]1/C=C/c1ccccc1 | 35.7% [100 µM] | 26.3% [100 µM] | 89.3% [100 µM] | 52.3% [100 µM] | 78.9% [100 µM] | 35.9% [100 µM] | 33.4% [100 µM] | 19.2% [100 µM] | 64.9% [100 µM] | -19.8% [100 µM] (active)
S=c1ssnc1-c1cccs1 | 123% | 73.3% | 66.3% | 88.8% | 116% | 97.9% | 78.3% | 106% | 107% | 94.2%
CCCCN1C(=O)/C(=c2\sc3n(c2=O)NC2C(N=3)N(CC)C(=O)N2CC)c2ccccc21 (stereo not given) | 20.6% | 14.6% | 57.6% | 34.6% | -0.314% (active) | 48.6% | 69.7% | 13.5% | 31% | 25.3%
CCNc1nc(-c2ccc(F)cc2)c(C#N)c(=O)n1C | 63.4% | 100% | 93% | 33.6% | 44% | 58.5% | 59.7% | 59.7% | 102% | 82.8%
Cc1ccc(C)n1/C=C/n1c(C)ccc1C | 113% | 117% | 117% | 99.2% | 102% | 143% | 76.9% | 100% | 119% | 110%
COc1ccc(C2=Nc3c/c(=C\c4c(O)[nH]c5cc(Cl)ccc45)ccc3=N2)cc1 | 76.8% | 48.8% | 72.6% | 69.2% | 38.1% | 89.7% | 57.9% | 64.8% | 74.5% | 50.5%
Cc1ccc(S(=O)(=O)n2cc(C3C(Cl)C(=O)N3c3ccc(N4CCOCC4=O)cc3)c3ccccc32)cc1 (stereo not given) | 63.6% | 22.5% | 56.4% | 16.5% | 65.5% | 57.9% | 82.5% | 28.1% | 74.3% | 25.7%
COc1ccc(Cc2nnc(Nc3nc4ccccc4s3)s2)cc1 | 109% | 64.8% | 100% | 98% | 97.8% | 103% | 92.9% | 93.9% | 99.9% | 102%
CC(C)CCC[C@@H](C)C1CCC2C3CCC4=C/C(=N/OCCN(C)C)CC[C@]4(C)C3CC[C@@]21C (stereo not given in full) | 91.7% | 73.6% | 91.2% | 89.4% | 91.6% | 65.9% | 68.4% | 93.2% | 97.5% | 93.3%
COc1cc(-c2nc(NC(C)=O)sc2-c2ccnc(NCCNS(=O)(=O)c3ccccc3)n2)ccc1Cl | 53.4% | 13.8% | 27.9% | 35.1% | 36.7% | 38.4% | 10.9% | 8.69% (active) | 47.1% | -20.4% (active)
COc1cc(Nc2ncccc2NC(=O)c2cn(Cc3cccc(Oc4ccccc4)c3)nn2)cc(OC)c1 | 86.2% | 45.4% | 92.3% | 66% | 74.6% | 73.8% | 93.4% | 93% | 104% | 67.6%
Clc1ccc(-c2nc(-c3c[nH]c4ncccc34)cs2)cc1 | 79.6% [100 µM] | 100% [100 µM] | 73% [100 µM] | 31.1% [100 µM] | 18.5% [100 µM] | 40.9% [100 µM] | 18.6% [100 µM] | 20.6% [100 µM] | 105% [100 µM] | 70.3% [100 µM]
COc1ccc(Cl)cc1Nc1nc(C(F)(F)F)ccc1C(=O)N/N=C/c1ccccc1Cl | 14.6% | 2.37% (active) | 11% | -7.46% (active) | 0.498% (active) | 13.6% | -12.1% (active) | -7.07% (active) | 2.7% (active) | 15.2%
O=C1Nc2ccccc2/C1=C/c1cn(C[C@@H](O)Cn2c3ccccc3c(=O)c3ccccc32)c2ccccc12 | 105% | 68.4% | 81.3% | 50.2% | 76.8% | 72.8% | 81.6% | 84.7% | 100% | 69.7%
COc1ccc(/C(C)=C(\c2ccc(Cl)cc2)c2ccc(OCCN3CCCC3)cc2)cc1 | 62.6% | -1.6% (active) | 4.84% (active) | 25.5% | 32.6% | 51.8% | -7.32% (active) | 45.9% | -26.8% (active) | -13.7% (active)
COc1cccc(/C=C2\COc3ccc(O)cc3C2=O)c1 | 89% | 5.52% (active) | 91.1% | 49.7% | 105% | 91.1% | 103% | 88.5% | 111% | 83.4%
Cn1cc(-c2nc(-c3c[nH]c4ccncc34)cs2)c2cc(Br)ccc21 | -95.9% (active) | -54.2% (active) | -79.2% (active) | -80.7% (active) | -94.4% (active) | -73.7% (active) | -78% (active) | -98% (active) | -46.4% (active) | -74.2% (active)

— PubChem BioAssay (NCI)
